mut p53 react: re-activators of the mutant p53 pathway. SW480 PUMA-promoter luciferase, p53 mutant reactivation. activation, % at 9.98 µM. actives 1.5% (n = 28,000); in the data active means activation above about 52%
STK33 inh: inhibitors of human STK33 kinase; Q9BYT3; ADP-Glo luminescence, MBP substrate; inhibition, % at 12.5 µM; actives 0.44% (n = 27,000); AID 2322; in the data active means inhibition above about 20%
Target sequence (Q9BYT3 whole entry, looked up): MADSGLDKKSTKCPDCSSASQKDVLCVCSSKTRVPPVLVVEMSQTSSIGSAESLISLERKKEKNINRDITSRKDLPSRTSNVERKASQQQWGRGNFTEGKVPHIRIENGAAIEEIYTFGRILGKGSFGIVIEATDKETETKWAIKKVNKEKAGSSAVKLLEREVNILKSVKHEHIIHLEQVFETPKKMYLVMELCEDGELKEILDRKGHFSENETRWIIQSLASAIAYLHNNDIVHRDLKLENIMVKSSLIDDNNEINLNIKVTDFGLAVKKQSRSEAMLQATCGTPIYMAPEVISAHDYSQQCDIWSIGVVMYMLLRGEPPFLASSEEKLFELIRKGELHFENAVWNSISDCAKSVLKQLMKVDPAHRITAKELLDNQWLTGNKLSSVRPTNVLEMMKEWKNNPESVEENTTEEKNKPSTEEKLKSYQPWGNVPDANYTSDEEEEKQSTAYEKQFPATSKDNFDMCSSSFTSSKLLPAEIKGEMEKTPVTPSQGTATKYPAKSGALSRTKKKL
ID4 binder: ID4 (human) binding. P47928. small molecule microarray, Flag-ID4 binding, fluorescence F/B. calls only. actives 1.2% (n = 31,000). AID 624137; call rule not given here;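 further: a binder raises fluorescence above local background on the spot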
* marks the source's active call; other numbers are inactive results. Compounds with a hit are over-represented: about 2% of the library has one in this group of screens.

Screening Cc1ccc(NC(=O)CSc2ncccn2)cc1C returned mut p53 react 2, STK33 inh 1 and ID4 binder inactive.
`C[C@H]1CN([C@@H](C)CO)C(=O)c2cc(C3=CCCCC3)cnc2O[C@H]1CN(C)C(=O)Cc1ccncc1` gave mut p53 react 11.
`O=S(=O)(c1ccc(-c2cc(C(F)(F)F)on2)s1)N1CCc2c([nH]c3ccc(F)cc23)C1` gave mut p53 react 5 and ID4 binder inactive.
`CCCCOc1ccc(C(=O)CCN2CCCCC2)cc1` gave STK33 inh 2.
C=C1C(=O)O[C@@H]2/C=C(/COC(C)=O)CC/C=C(/CO)CC[C@@H]12 was read as STK33 inh 7.
Screening O=S(=O)(c1cccc2cnccc12)N1CCNCC1 returned mut p53 react 13 and ID4 binder inactive.
For Cc1noc(C)c1-c1nc(CSc2n[nH]c(=O)n2C2CC2)no1 the results were mut p53 react -4 and ID4 binder inactive.
`COc1cc(O[C@@H]2O[C@H](CO[C@H]3OC[C@](O)(CO)[C@H]3O)[C@@H](O)[C@H](O)[C@H]2O)cc(OC)c1OC` gave STK33 inh -3 and ID4 binder inactive.
CN(C)CCCCCCNC(=O)[C@@H]1C[C@@H]2C(=O)N3CCC[C@H]3C(=O)N2[C@@H]1c1ccc(O)cc1 was read as STK33 inh 2 and ID4 binder active.
c1cncc(-c2nn3c(C4COc5ccccc5O4)nnc3s2)c1 (configuration not stated) was read as mut p53 react 3, STK33 inh -3 and ID4 binder inactive.
Screening COc1ccc(C2C(C(=O)c3ccco3)C(=O)C(=O)N2CCN(C)C)cc1OC (configuration not stated) returned mut p53 react -3, STK33 inh 0 and ID4 binder inactive.
c1ccc(-c2nn3c(C4COc5ccccc5O4)nnc3s2)cc1 (configuration not stated) was read as mut p53 react 59*, STK33 inh -2 and ID4 binder inactive.
`C[C@@H]1CCCCO[C@@H](CN(C)S(=O)(=O)c2cccs2)[C@@H](C)CN([C@@H](C)CO)C(=O)c2cc(NC(=O)CCCN(C)C)ccc2O1` gave mut p53 react 7 and ID4 binder active.
For COC1CC(OC2C(C)OC(OC3C(C)OC(OC4C(C)OCC(OC5C(O)C(O[C@H]6CC[C@@]7(C)C(=CC[C@]8(O)C7CC(OC(=O)c7ccccc7)[C@@]7(C)[C@]8(O)CC[C@@]7(O)C(C)=O)C6)OC(CO)C5OC5OC(CO)C(O)C(O)C5O)C4OC)CC3OC)CC2OC)OC(C)C1O (some centres not stated) the results were mut p53 react -66, STK33 inh -2 and ID4 binder inactive.
`Cc1ccc2nc(-c3cccnc3)cc(C(=O)Nc3ccc(CC(=O)O)cc3)c2c1` gave mut p53 react -19, STK33 inh -2 and ID4 binder inactive.
O=C(Nc1ccccc1C(=O)NCc1ccco1)c1ccc(-c2ccccc2)cc1 was read as mut p53 react 58*, STK33 inh 0 and ID4 binder inactive.
Screening COc1ccc(NC(=O)c2ccc3c(=O)n(Cc4ccco4)c(=S)[nH]c3c2)cc1OC returned STK33 inh 7.
For C[C@@H]1CN([C@H](C)CO)C(=O)c2cc(NC(=O)CCCN(C)C)ccc2O[C@@H]1CN(C)C(=O)Nc1ccccc1 the results were mut p53 react 9 and ID4 binder active.
For Cc1ccc(NS(=O)(=O)c2cccc(C(=O)Nc3ccccc3C(=O)O)c2)cc1 the results were mut p53 react 3, STK33 inh -2 and ID4 binder active.
O=C(COc1ccc(Br)cc1CO)Nc1ccccc1F was read as mut p53 react 112*, STK33 inh -1 and ID4 binder inactive.
C[C@H](CO)N1C[C@H](C)[C@H](CN(C)S(=O)(=O)c2cn(C)cn2)Oc2ccc(NC(=O)CCCN(C)C)cc2C1=O was read as STK33 inh -1.
`C[C@@H]1CN([C@@H](C)CO)C(=O)c2cc(NC(=O)CCCN(C)C)ccc2O[C@@H](C)CCCCO[C@@H]1CN(C)S(=O)(=O)c1cn(C)cn1` gave mut p53 react 3 and ID4 binder active.
`CCC(=O)N(C)C[C@@H]1Oc2cc(C#CC3CC3)ccc2S(=O)(=O)N([C@@H](C)CO)C[C@H]1C` gave mut p53 react 1 and ID4 binder active.
CC(=O)O[C@@H]1C=C[C@@]2(C)C(C[C@@H](OC(C)=O)[C@@]3(C)C4=CC(=O)O[C@@H](c5ccoc5)[C@]4(C)CCC23)C1(C)C (some centres not stated) was read as STK33 inh 2.
Screening CCOC(NC(=O)Nc1ccc(Br)cc1)(C(F)(F)F)C(F)(F)F returned STK33 inh -1.
For O=C(O)CCCCCCC(=O)Nc1ccc(C2OC(CSc3ccncc3)CC(c3ccccc3)O2)cc1 (configuration not stated) the results were ID4 binder active.
`COc1ccc(OC)c(NC(=O)c2ccc(CSc3nnc(C)s3)cc2)c1` gave mut p53 react 62*, STK33 inh 0 and ID4 binder inactive.
O=C(COc1ccc(CO)cc1Cl)Nc1ccc(F)cc1 was read as mut p53 react -24, STK33 inh 0 and ID4 binder inactive.
For NC(N)=NS(=O)(=O)c1ccc(NC(=O)OC2CCCC2)cc1 the results were mut p53 react 6 and ID4 binder inactive.

Assay outcomes: PubChem, Broad Institute
